What all share (assay): yeast three-hybrid, YBZ-1, SC-Leu-His + 0.5 mM 3-AT, 4 days
Holding throughout (conditions): tags: N-Gal4 AD-HA kept; label: inside an RPR1-promoter hybrid RNA with tandem MS2 sites; ssRNA

Test [1] addresses PUM1 PUF domain R8-RKK (Homo sapiens, UniProt Q14671 828-1176, N1122R;Y1123K;Q1126K). An outline of the steps:
(§1)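 Each repeat of the Pumilio-1 PUF domain was randomized at its three base-contacting residues, and these libraries were co-expressed from a centromeric plasmid with matching RNA elements in strain YBZ-1. After four days on SC-Leu (input) or SC-Leu-His + 0.5 mM 3-AT (selection), the repeat regions were PCR-amplified and Illumina-sequenced. The interaction score compares variant frequency between input and selection as a log change, computed in log2 with a pseudocount of 1 for absent variants.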

The target of test [2] is PUM1 PUF domain R8-LYK (Homo sapiens, UniProt Q14671 828-1176, N1122L;Q1126K). An outline of the steps: as §1
Test [3] concerns the target PUM1 PUF domain R5-GWS (Homo sapiens, UniProt Q14671 828-1176, C1007G;R1008W;Q1011S). An outline of the steps:
as §1

The target in test [4] is T1, PUM1 PUF domain R6-VFS (Homo sapiens, UniProt Q14671 828-1176, N1043V;Y1044F;Q1047S).
T1 sequence: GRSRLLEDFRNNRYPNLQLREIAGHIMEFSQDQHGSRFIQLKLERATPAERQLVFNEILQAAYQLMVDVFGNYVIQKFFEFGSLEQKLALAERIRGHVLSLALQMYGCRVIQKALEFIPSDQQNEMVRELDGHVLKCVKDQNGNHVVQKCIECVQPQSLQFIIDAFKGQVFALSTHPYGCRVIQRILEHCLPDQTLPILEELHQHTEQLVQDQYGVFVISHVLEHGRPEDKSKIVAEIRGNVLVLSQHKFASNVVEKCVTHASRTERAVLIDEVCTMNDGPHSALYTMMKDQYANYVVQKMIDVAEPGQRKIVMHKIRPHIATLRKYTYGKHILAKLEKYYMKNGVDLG
In outline:
as §1

Test [5] has as its target PUM1 PUF domain R3-FSS (Homo sapiens, UniProt Q14671 828-1176, C935F;R936S;Q939S). An outline of the steps: as §1
In test [6] the target is PUM1 PUF domain R7-TVA (Homo sapiens, UniProt Q14671 828-1176, S1079T;N1080V;E1083A). An outline of the steps:
as §1

The target of test [7] is PUM1 PUF domain R3-MWG (Homo sapiens, UniProt Q14671 828-1176, C935M;R936W;Q939G). An outline of the steps: as §1
Test [8] addresses PUM1 PUF domain R2-CFP (Homo sapiens, UniProt Q14671 828-1176, N899C;Y900F;Q903P). In outline: as §1
Test [9] concerns the target PUM1 PUF domain R5-KGL (Homo sapiens, UniProt Q14671 828-1176, C1007K;R1008G;Q1011L). In outline:
as §1

The target of test [10] is PUM1 PUF domain R1-RGI (Homo sapiens, UniProt Q14671 828-1176, S863R;R864G;Q867I). In outline: as §1

Turning to “GGCUAGAACUAGUGGAUCCCCCGGCGCCCGGCGGCUCGAGCCCGGGUAAGCGUAAAUAGUCUGCAUGCCGCCGGGCGCCAUGCCUGCAGGUCGACUCUAGAAAACAUG”, the results for the binding signal in test [1] and in [2] were 4.27 log2 enrichment (interaction score) and 5.14 log2 enrichment (interaction score), respectively.

“GGCUAGAACUAGUGGAUCCCCCGGCGCCCGGCGGCUCGAGCCCGGGUAAGUGUAAAUAGUCUGCAUGCCGCCGGGCGCCAUGCCUGCAGGUCGACUCUAGAAAACAUG”: the binding signal in test [1] was 4.25 log2 enrichment (interaction score); in test [3], 4.65 log2 enrichment (interaction score); in test [4] it was 2.71 log2 enrichment (interaction score); in test [2], 5.28 log2 enrichment (interaction score).

“GGCUAGAACUAGUGGAUCCCCCGGCGCCCGGCGGCUCGAGCCCGGGUAAGUGUAAGUAGUCUGCAUGCCGCCGGGCGCCAUGCCUGCAGGUCGACUCUAGAAAACAUG”: the binding signal in test [5] is 2.46 log2 enrichment (interaction score).

Regarding “GGCUAGAACUAGUGGAUCCCCCGGCGCCCGGCGGCUCGAGCCCGGGUAAGUUUAAAUAGUCUGCAUGCCGCCGGGCGCCAUGCCUGCAGGUCGACUCUAGAAAACAUG”, in test [6], the binding signal was 3.46 log2 enrichment (interaction score).

Turning to “GGCUAGAACUAGUGGAUCCCCCGGCGCCCGGCGGCUCGAGCCCGGGUAAGUGUAAUUAGUCUGCAUGCCGCCGGGCGCCAUGCCUGCAGGUCGACUCUAGAAAACAUG”, in test [7], the binding signal was 3.86 log2 enrichment (interaction score).

On to “GGCUAGAACUAGUGGAUCCCCCGGCGCCCGGCGGCUCGAGCCCGGGUAAGUGUAAAAAGUCUGCAUGCCGCCGGGCGCCAUGCCUGCAGGUCGACUCUAGAAAACAUG”, for which, in test [8], the binding signal was 10.2 log2 enrichment (interaction score).

In the case of “GGCUAGAACUAGUGGAUCCCCCGGCGCCCGGCGGCUCGAGCCCGGGUAAGUGUCAAUAGUCUGCAUGCCGCCGGGCGCCAUGCCUGCAGGUCGACUCUAGAAAACAUG”, in test [9], the binding signal was 3.86 log2 enrichment (interaction score).

As for “GGCUAGAACUAGUGGAUCCCCCGGCGCCCGGCGGCUCGAGCCCGGGUAAGUGUAAAUCGUCUGCAUGCCGCCGGGCGCCAUGCCUGCAGGUCGACUCUAGAAAACAUG”, the binding signal in test [10] is 2.06 log2 enrichment (interaction score).

Take “GGCUAGAACUAGUGGAUCCCCCGGCGCCCGGCGGCUCGAGCCCGGGUAAGUGUAAAUUGUCUGCAUGCCGCCGGGCGCCAUGCCUGCAGGUCGACUCUAGAAAACAUG”: in test [10], the binding signal is 1.53 log2 enrichment (interaction score).

Source of the values: article PMC8384837, “Expanding the binding specificity for RNA recognition by a PUF domain”.
